The panel holds about 83,000 compounds, 20% with a hit somewhere; the sample as a whole holds those more often.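 Results are percent growth after 48 hours of single-concentration exposure. 100 means growth as in untreated cells, lower positive values show inhibition; negative values down to -100 show cell death.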 A number with no mark means an inactive call. Calls of active or inactive are those of the source. How the source made its calls: active means growth percent below 10; inactive means the rest.
Tests used:
Experiment in all cases: NCI-60 one-dose screen, 48 h (100 = growth as untreated, 0 = no growth, -100 = all killed)
Settings in all cases: 10 µM unless noted
NCI-H23 lung = tested on: NCI-H23 lung
NCI-H322M lung = tested on: NCI-H322M lung
HOP-62 NSCLC = tested on: HOP-62 NSCLC
NCI-H460 lung = tested on: NCI-H460 lung
HOP-92 NSCLC = tested on: HOP-92 NSCLC
NCI-H522 lung = tested on: NCI-H522 lung
A549/ATCC NSCLC = tested on: A549/ATCC NSCLC
786-0 renal = tested on: 786-0 renal
COLO 205 colon = tested on: COLO 205 colon
DU-145 prostate = tested on: DU-145 prostate
MALME-3M melanoma = tested on: MALME-3M melanoma
MDA-MB-231 breast = tested on: MDA-MB-231 breast
SF-268 CNS = tested on: SF-268 CNS
SF-295 CNS = tested on: SF-295 CNS
SF-539 CNS = tested on: SF-539 CNS
UACC-257 melanoma = tested on: UACC-257 melanoma
M14 melanoma = tested on: M14 melanoma
HCT-15 colon = tested on: HCT-15 colon
K-562 leukemia = tested on: K-562 leukemia
RXF 393 renal = tested on: RXF 393 renal

Compound	growth (NCI-H23 lung) [%]	growth (NCI-H322M lung)	growth (HOP-62 NSCLC) [%]	growth (NCI-H460 lung)	growth (HOP-92 NSCLC)	growth (NCI-H522 lung)	growth (A549/ATCC NSCLC)	growth (786-0 renal)	growth (COLO 205 colon)	growth (DU-145 prostate)	growth (MALME-3M melanoma)	growth (MDA-MB-231 breast)	growth (SF-268 CNS)	growth (SF-295 CNS)	growth (SF-539 CNS)	growth (UACC-257 melanoma)	growth (M14 melanoma)	growth (HCT-15 colon)	growth (K-562 leukemia)	growth (RXF 393 renal)
COc1cc(/C=C/C(=O)N2c3ccccc3CC2C)c(OC)c2c1OCO2 (stereo not drawn)	90.8	101%	119	98.2%	97.4%	81.5%	89.1%	94.9%	125%	94.5%	101%	92.2%	97%	83.6%	98.3%	100%	90.7%	69.8%		
Cc1ccc(S(=O)c2ccc([N+](=O)[O-])c3nonc23)cc1 (stereo not drawn)	102	110%	112	99.5%	109%	-60.1% (active)	101%	102%	-39.7% (active)	112%	81.2%		105%	119%	106%	100%	104%	66.5%	38.9%	111%
COc1ccc(-c2nocc2-c2cccs2)cc1	105	102%	101	102%	86.6%	98.5%	99.3%	103%	115%	107%	106%	92.8%	101%	95.1%	101%	118%	111%	99.1%		
COc1ccc(-n2c(C(O)c3ccccc3)nn(CN3CCOCC3)c2=S)cc1 (stereo not drawn)	99.4	104%	101	111%	82.6%	89.9%	103%	106%	112%	109%	104%	97.6%	103%	79.7%	102%	105%	95.2%	113%	110%	
Cc1cccc(NC(=O)c2sc3nc4c(cc3c2N)CCCC4)c1C	30.2	42.4%	26.4	6.76% (active)	49.6%	-6.44% (active)	26.3%	34%	-38% (active)	19.6%	45.7%	38.6%	34.9%	6.95% (active)	-12.2% (active)	66.3%	4.97% (active)	16.2%		
COc1ccc(-n2c(C(O)c3ccccc3)n[nH]c2=S)cc1 (stereo not drawn)	101	102%	92.5	108%	83.6%	89.7%	102%	99.1%	110%	113%	94.9%	92.2%	95.9%		101%	90.4%	90%	107%	99.3%	
COC(=O)/C(=C\c1c(-c2ccccc2)[nH]c2ccccc12)S(C)(=O)=O	33.9	63.8%	38.2	12.5%	65.4%	47.1%	38.6%	38.1%	24.3%	-5.09% (active)	74.1%	49.7%	26.8%	32%	4.74% (active)	67.4%	14.9%	34.5%	17.2%	
COc1ccc(-c2c(-c3ccc(OC)c(O)c3)cnc3ncnn23)cc1	99.9	106%	111	108%	95.1%	96%	100%	103%	126%	105%	111%	102%	101%	102%	98.6%	105%	106%	100%		
O=C(Nc1ccc(-c2nc3cc4ccccc4cc3[nH]2)cc1)c1cccc(Br)c1	54.1	41.3%	49.9	6.74% (active)	72.6%	16.3%	27%	17.6%	34.6%	46.4%		69.2%	37%	-36.3% (active)	30.8%	42.3%	34.2%	22.3%	26.7%	29%
CC(=O)O[C@@H]1/C=C/C(=O)N[C@@H](C)CCC/C=C/[C@@H]2CCC[C@H]21	98.2	93.2%	99	107%	92.9%	37.9%	108%	101%	114%	112%	117%	122%	104%	98.6%	94%	101%	103%	114%	102%	
COc1ccc(-c2cn3c(C(=O)Nc4ccccc4Cl)c(-c4ccccc4)c4c3n2CCCC4)cc1	86.8	102%	88.1	75.2%	64.3%	76.7%	85.3%	90.8%	77.2%	86.2%		87.3%	93.1%	54.7%	87%	91.3%	73.6%	60.8%	49.8%	109%
Cn1c(C(=O)c2cccc3ccccc23)nc2ccccc21	19.4	-2.65% (active)	18.6	3.61% (active)	34%	-4.82% (active)	3.42% (active)	5.77% (active)	12.9%	18.3%		29.1%	2.01% (active)		-1.45% (active)	-7.56% (active)	-45.9% (active)	29.4%	7.22% (active)	13.5%
CCOc1c(Br)cc(C2C(C(=O)OC)=CN(C)C=C2C(=O)OC)cc1OC	98	76.3%	84.6	48.3%	39.2%	75.9%	85.9%	58.3%	-88.1% (active)	91.4%		49.4%	68.1%	24%	94.2%			41%	8.68% (active)	64.2%
CCCCCCCCCCOC(=O)c1ccccc1C(=O)OCCCC	107	108%	107	120%	91.3%	91.2%	111%	106%	117%	114%	157%		109%		103%	111%	100%	111%	99.9%	
COc1cccc(C(=O)Cn2cc(/C=C(\C#N)S(=O)(=O)c3ccccc3)c3ccccc32)c1	90.4	96.7%	83.1	57.5%	68.8%	88%	93.1%	99.3%	90.7%	105%	108%	102%	93.7%	88.8%	90.5%	89.9%	86.5%	110%	79.2%	
O=C(/C=C/c1ccc(C(F)(F)F)cc1)c1ccc(Nc2nc(NCCO)nc(Nc3ccc(Cl)cc3)n2)cc1	76.4	86.1%	53.2	28.7%	70.5%	65.3%	26.6%	-41% (active)		58%	96.3%	59.3%	50.6%	79.6%	51.3%	92.1%	54.7%	6.59% (active)	12.5%	42.8%
Cn1c(/C=C(\C#N)c2cccc(C(F)(F)F)c2)nc2c(N3CCOCC3)nc(Cl)nc21	16	63.1%	34.1	26.7%	-77.4% (active)	-56% (active)	33.6%	-74.2% (active)		-80.3% (active)	-21.8% (active)	-70.1% (active)	-50.8% (active)	85.1%	-79.9% (active)	-64.5% (active)	-77.3% (active)	-37.3% (active)	-12.2% (active)	-92.2% (active)

— PubChem BioAssay (NCI)
